The supplement of paper PMC3334620
Whole data set: some 33,000 sequences, median “E-score (-0.5 to 0.5)” near -0.035, cut for the highest 2% near 0.35. Only a selection was taken, and the highest values are over-represented in it overall.

target: T1, Pdr3 (UniProt P33200); test: PBM E-score (8-mer binding enrichment) (E-score (-0.5 to 0.5)); higher = stronger / more preferred TF binding; details: protein concentration: 200 nM; construct: GST-full length
T1 sequence: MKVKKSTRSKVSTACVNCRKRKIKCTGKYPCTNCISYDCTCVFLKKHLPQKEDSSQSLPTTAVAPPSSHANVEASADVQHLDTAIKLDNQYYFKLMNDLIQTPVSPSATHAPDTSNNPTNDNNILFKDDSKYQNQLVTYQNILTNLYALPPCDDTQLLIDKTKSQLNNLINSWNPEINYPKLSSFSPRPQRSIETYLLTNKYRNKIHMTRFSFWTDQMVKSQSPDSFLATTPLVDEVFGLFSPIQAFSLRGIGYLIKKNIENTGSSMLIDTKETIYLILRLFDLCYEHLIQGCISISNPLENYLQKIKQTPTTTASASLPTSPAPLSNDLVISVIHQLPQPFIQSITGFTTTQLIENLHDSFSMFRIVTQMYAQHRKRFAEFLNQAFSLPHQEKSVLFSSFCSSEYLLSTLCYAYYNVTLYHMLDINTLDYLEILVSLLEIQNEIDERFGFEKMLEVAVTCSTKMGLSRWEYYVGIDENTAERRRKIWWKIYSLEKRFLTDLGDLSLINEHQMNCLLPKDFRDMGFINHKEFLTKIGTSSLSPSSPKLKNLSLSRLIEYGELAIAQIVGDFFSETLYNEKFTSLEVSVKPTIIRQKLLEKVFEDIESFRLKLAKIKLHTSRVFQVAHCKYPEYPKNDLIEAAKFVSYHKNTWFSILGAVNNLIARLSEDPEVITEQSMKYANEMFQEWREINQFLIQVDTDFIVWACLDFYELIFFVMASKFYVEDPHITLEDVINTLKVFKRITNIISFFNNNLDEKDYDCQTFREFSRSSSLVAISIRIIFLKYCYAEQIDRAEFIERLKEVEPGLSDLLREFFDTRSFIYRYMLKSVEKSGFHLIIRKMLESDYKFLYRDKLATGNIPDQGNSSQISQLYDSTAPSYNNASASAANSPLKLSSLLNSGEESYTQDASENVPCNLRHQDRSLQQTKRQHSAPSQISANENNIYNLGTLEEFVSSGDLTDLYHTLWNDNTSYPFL
Procedure: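 Universal 'all 10-mer' protein binding microarrays (Agilent AMADID 015681) probed with GST-tagged S. cerevisiae TFs (full-length or DBD) made by in vitro transcription/translation (PURExpress), about 100-200 nM. Bound TF was detected with fluorescent anti-GST. Each ungapped 8-mer (which stands for itself and its reverse complement) is scored by the PBM enrichment score (E-score), a modified Wilcoxon-Mann-Whitney statistic from -0.5 to +0.5, computed with the Universal PBM Analysis Suite. Scale: above 0.35 generally sequence-specific binding.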

Row | Sequence | PBM E-score
1 | ACCTCGGG | 0.158
2 | TCAAGGAA | -0.0766
3 | ACCCCCGG | 0.17
4 | TTCCCCAA | -0.0249
5 | ACCGGAGG | 0.281
6 | GCGTAGTA | -0.095
7 | CTCCGCGC | 0.368
8 | AAACGCGG | 0.245
9 | ATCCCGTG | 0.396
10 | AAGCCGCC | 0.0806
11 | CATTCCCG | 0.274
12 | CCGGATCG | 0.391
13 | CGCCGGCA | 0.339
14 | AGCCATCA | -0.0552
15 | CAATCATG | -0.189
16 | GCCTCACA | -0.114
17 | ACCAAATA | 0.0784
18 | AGGGAAGC | -0.0866
19 | ACAATAGT | -0.0518
20 | ATTTCCTG | 0.0852
21 | TCGCGAAA | 0.131
22 | TCCTCGCA | -0.0258
23 | CAGGTGGC | -0.197
24 | ACCCGCCG | 0.388
25 | CGGAAGGA | 0.396

Row | Sequence | PBM E-score
26 | CCCTCGGA | 0.373
27 | TCACCGGA | 0.329
28 | CCCGGGTA | 0.438
29 | CTAGCATC | -0.172
30 | CAGATCTA | -0.337
31 | AATTCCAT | 0.156
32 | AGGAACGA | -0.1
33 | CGACCACA | -0.0427
34 | CCTAGAAG | -0.146
35 | GTACGGAA | 0.402
36 | CCGGCAGA | 0.229
37 | AAGCCGTC | 0.178
38 | AAACGGAC | 0.189
39 | ATTCCCGG | 0.393
40 | CCGCCGGC | 0.401
41 | CGCCTTGC | -0.0202
42 | AGACGGAG | 0.216
43 | ATGCAGCA | 0.00559
44 | CGGGGATA | 0.33
45 | CCCTCCGG | 0.265
46 | TACGGCCA | -0.0624
47 | ATCCAAAA | -0.00928
48 | ACCTCAAG | -0.0979
49 | AATTCCCA | -0.171
50 | AGGAAGGA | -0.363

Row | Sequence | PBM E-score
51 | CTCTCTGC | -0.0361
52 | ACGAGCCG | 0.134
53 | CTCGGACC | 0.359
54 | CAATTCCG | 0.435
55 | CTGGAAGA | -0.108
56 | CTCGCGGC | 0.171
57 | CGAACGGA | 0.407
58 | CCCGGAGG | 0.165
59 | CTATGGCC | -0.124
60 | ACTTCGGA | 0.318
61 | CACGGAAA | 0.449
62 | AACCACCC | -0.00213
63 | CTCGGCAG | 0.219
64 | CTGATGCA | 0.0307
65 | CGCGGATA | 0.412
66 | CCCCGAAC | 0.129
67 | CCGGAAAA | 0.44
68 | GTCTGACA | 0.159
69 | ACTGGCGG | 0.153
70 | CCCGCCGG | 0.373
71 | CGCTTAAC | 0.0421
72 | GGGAAACC | 0.149
73 | GACACGGC | 0.171
74 | CTTTCCCC | 0.117
75 | ACGGAAAA | 0.403

Row | Sequence | PBM E-score
76 | ACATAGAT | -0.085
77 | CCGTTCCG | 0.477
78 | AGGGAACA | -0.0421
79 | AGCGGATC | 0.374
80 | GCGACGGA | 0.374
81 | CATTTGTA | -0.0519
82 | AATTCGGG | 0.153
83 | GTTTCCGA | 0.429
84 | CCGGAATA | 0.437
85 | TGCGATAA | 0.0592
86 | CTGGCGGA | 0.131
87 | ACGAATAT | 0.0203
88 | CAGGAAGG | -0.317
89 | CTCTCGGA | 0.358
90 | AACGGACC | 0.303
91 | ATGTTTAC | -0.0373
92 | AAGGAAGG | -0.205
93 | ACCGCGCA | 0.0742
94 | ACAGTATC | -0.21
95 | ATTGTGGC | 0.0289
96 | CGCGCGGA | 0.383
97 | AGGCAGGG | -0.153
98 | AACCGGAA | 0.435
99 | CAGCCGGC | 0.324
100 | AGCGGGAC | 0.185

Row | Sequence | PBM E-score
101 | ACGCGGCG | 0.209
102 | CCGGGGTA | 0.341
103 | CCGGCAGC | 0.362
104 | AACGCAGG | -0.0195
105 | CAAACGGG | 0.184
106 | TCAATAGA | -0.262
107 | CGGTGTAC | -0.0705
108 | ACACGGAC | 0.299
109 | CAGATGCG | -0.126
110 | AGGAATTA | -0.091
111 | CTGCCGCC | -0.0369
112 | CGCAAGAG | 0.0334
113 | AGAGGCAC | -0.154
114 | ATTTCCAC | 0.131
115 | CCCGGGGA | 0.414
116 | CTCGCGAC | 0.0674
117 | CCCGCGAC | 0.175
118 | GCGAGAAA | -0.0403
119 | CAACTAGA | -0.0997
120 | CTAGGAAC | -0.0409
121 | AACTCCGT | 0.271
122 | GTTTCTCA | -0.134
123 | CAGGTGCA | 0.0121
124 | AGTTGCAC | -0.136
125 | GCGGCCGC | 0.35

Row | Sequence | PBM E-score
126 | CTCTTCTC | -0.18
127 | AGTCGGAG | 0.134
128 | ACGACACC | 0.0551
129 | ATTTGACC | -0.0303
130 | CGGGCGTC | 0.193
131 | CAATTCCC | 0.133
132 | CCAACGGA | 0.362
133 | ATCTCAGG | 0.00088
134 | TCTGTGAA | -0.0705
135 | GTCCCAAA | -0.154
136 | AAAAGCAC | -0.291
137 | AACGGTAG | 0.0653
138 | AGTGATCA | -0.0706
139 | AAGGCCAG | -0.0965
140 | CAAAACCG | 0.00937
141 | ATATCCCG | 0.357
142 | GGGAGATA | 0.0536
143 | CGGGACCA | 0.264
144 | CAGAAATC | -0.108
145 | CATTCCTA | -0.14
146 | GCGTGTCC | 0.201
147 | ATGGCACG | 0.117
148 | ACGGGTTC | 0.202
149 | GGCTAAAC | -0.135
150 | AGTTCCAG | -0.0101

Row | Sequence | PBM E-score
151 | TGGATAAA | 0.103
152 | GAGACTCA | -0.204
153 | ACAACGGT | -0.0457
154 | TCCAAGGA | -0.00825
155 | CTCGGTCA | 0.00197
156 | CCGGTTCC | 0.426
157 | AAGACCAA | -0.0835
158 | ACAATGCT | -0.171
159 | AACGGAGG | 0.185
160 | CTCCGGAG | 0.476
161 | CGCGGACA | 0.361
162 | GGACGGAA | 0.429
163 | AGCACAAA | 0.12
164 | AGCTCCGG | 0.389
165 | GGCGGACA | 0.185
166 | AGGCAACG | 0.00606
167 | GTACGGTA | 0.0177
168 | AGAGATCG | -0.137
169 | ACACTTCC | 0.184
170 | ACCGCCGA | 0.103
171 | ACGTCTAT | -0.168
172 | CTTGACAC | -0.222
